Vaccinia Venus – vaccinia inhibition (Venus reporter); Vaccinia virus Venus reporter expression, fluorescence; Potency, µM (titrated, usually from 36.5 µM), for inactives: at the highest dose activity change, negative = inhibition, usual class: inhibitors; 330,000 compounds, 0.46% hits; calls by dose curve; tested in A549 cells; also: potency is read from the fitted curve at half-maximal effect; nearly all actives have a fitted effect of over 30% in size
HCMV inh – inhibitors of human cytomegalovirus | AID 1259415 | HFF cells, HCMV-luciferase reporter, 72 h; hits give low values | 410,000 compounds, 4.5% hits | activity change, negative = inhibition, % at 57.5 µM; in the data active = activity change below about -60%; inconclusive = no clear call, values can overlap the other calls; inactive = above about -39%
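Human foreskin fibroblasts infected with luciferase-reporter HCMV at MOI 1 PFU/cell, compounds at two doses. Luciferase measured 72 h post infection; normalized to buffer-only basal and Salinomycin (10uM) controls.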
FMDV antiviral – foot and mouth disease virus antiviral activity. FMDV antiviral cell-based qHTS. Potency, µM (titrated, usually from 57.9 µM), without a hit: top-dose activity change, negative = inhibition, most hits filed as inhibitors. 410,000 compounds, 1.2% hits. AID 1159524; calls by dose curve; tested in HEK293T cells; also: read-out not given here; potency is read from the fitted curve at half-maximal effect; nearly all actives have a fitted effect of over 45% in size
HCV inhibitor – blocks hepatitis C virus; Huh7.5.1 HCVcc-Cre infection, luciferase reporter, 44 h; Potency, µM (top dose mostly 41.8 µM), inactives show at the highest dose activity change, negative = inhibition, actives largely listed as inhibitors; 340,000 compounds, 3.4% hits; active = well fitted inhibition curve with a large enough effect; inconclusive = small, poorly fitted or top-dose-only effect, or another doubt; inactive = no such curve, though single readings can be large or run the other way; also: potency is read from the fitted curve at half-maximal effect
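HCVcc-Cre virus at an moi near 0.5 was added right after compound to cells cultured 4 h from seeding (1,000 cells/well). Luciferase activity was determined 44 h later, 15 min after substrate addition at RT.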
VACV mCherry inh – vaccinia inhibition (mCherry reporter); Vaccinia virus mCherry reporter infection, fluorescence; Potency, µM (doses to about 36.5 µM), inactives show at the highest dose activity change, negative = inhibition, most hits filed as inhibitors; 310,000 compounds, 0.63% hits; calls by dose curve; tested in A549 cells; also: potency is read from the fitted curve at half-maximal effect; nearly all actives have a fitted effect of over 35% in size
The depositor's hits bear a star; [ ] = another dose, or the depositor's remark. Only some compounds are listed: those with a hit (about 7.3% of all), similar ones and a draw of the others. % is scaled to controls: 0 for no effect and ±100 for the full control effect.

`CCOc1ccc(NC(=O)CSc2nccn2-c2cccc(C)c2C)cc1` gave Vaccinia Venus -2.5%, HCMV inh -22.1, FMDV antiviral -1.2% and VACV mCherry inh -8.7%.
For O=C(CSc1nc2ccccc2c(=O)n1CC1CCCO1)Nc1ccccc1 (stereo unspecified) the results were Vaccinia Venus -4.5%, HCMV inh 13.3, FMDV antiviral 1.9%, HCV inhibitor 4.4% and VACV mCherry inh inactive.
For CC1(C)S[C@@H]2[C@H](NC(=O)COc3ccccc3)C(=O)N2[C@@H]1C(=O)OCc1cccc2cccnc12 the results were Vaccinia Venus -14.6% and VACV mCherry inh -0.2%.
COc1ccc(OC)c2c(/C=C/c3ccc(N(C)C)cc3)ccnc12 was read as Vaccinia Venus 6.0% and VACV mCherry inh -15.6%.
`Cc1cccc(C(=O)NC(=S)NNC(=O)c2ccccc2Cl)c1` gave Vaccinia Venus -1.3%, HCMV inh -66.9*, FMDV antiviral -12.5%, HCV inhibitor inconclusive and VACV mCherry inh -16.5%.
For CC(=O)Nc1ccc(S(=O)(=O)Nc2nccc(C)n2)cc1 the results were HCMV inh 21.4, FMDV antiviral 0.0% and HCV inhibitor 2.9%.
For CCOc1ccc2[nH]c(=O)c(CN(Cc3ccc(F)cc3)C(=O)N3CCCC3)cc2c1 the results were Vaccinia Venus -14.2%, HCMV inh -8.5, FMDV antiviral inconclusive, HCV inhibitor -8.1% and VACV mCherry inh inactive.
Screening COc1ccc(/C=C/C(=O)c2cc(F)ccc2OC(=O)c2ccccc2C)cc1OC returned Vaccinia Venus inconclusive, HCMV inh -85.9*, FMDV antiviral 25.1µM*, HCV inhibitor -21.9% and VACV mCherry inh inconclusive.
COc1ccc(OC)c2c(/C=C/c3c(C)[nH]c4ccccc34)ccnc12 was read as Vaccinia Venus -21.5% and VACV mCherry inh 12.6µM*.
`O=C1NC(Cc2ccc(O)cc2)c2nc3ccc(Br)cc3c(=O)n2-c2cc3ccccc3cc21` (stereo unspecified) gave Vaccinia Venus inconclusive, HCMV inh -93.8*, FMDV antiviral inconclusive and VACV mCherry inh inconclusive.
`NC(=S)N/N=C/c1ncc(C(F)(F)F)cc1Cl` gave Vaccinia Venus -22.0%[7.34 µM], FMDV antiviral -15.5%, HCV inhibitor 5.62µM* and VACV mCherry inh 1.41µM*.
For CC(=O)N1CCN(c2ccc(NC(=O)c3ccc4c(c3)OCCO4)cc2)CC1 the results were Vaccinia Venus -12.3%, HCMV inh -23.2, HCV inhibitor 1.5% and VACV mCherry inh inactive.
Screening COC(=O)[C@@H]1[C@@H]2C[C@H]3c4[nH]c5ccccc5c4CCN3C[C@@H]2CC[C@@H]1O returned FMDV antiviral -3.0%.
COC(=O)C1=C(C)N(CC2CC2)C(=NCc2cccc(C(F)(F)F)c2)N[C@H]1c1ccccc1 was read as Vaccinia Venus -24.6%, FMDV antiviral inconclusive, HCV inhibitor inconclusive and VACV mCherry inh inactive.
`O=C(OCCOc1ccccc1)c1cccc(S(=O)(=O)N2CCOCC2)c1` gave Vaccinia Venus -7.6%, HCMV inh 18.4, FMDV antiviral -10.7%, HCV inhibitor 1.1% and VACV mCherry inh -15.4%.
Screening COc1cc(/C=C/C(=O)c2ccc3c(c2)OCCO3)cc(Br)c1OCC(=O)N(C)C returned Vaccinia Venus inconclusive, HCMV inh -97.4*, FMDV antiviral 7.94µM*, HCV inhibitor 7.08µM* and VACV mCherry inh 2.82µM*.
CCCS(=O)(=O)NCc1c(C)ncc2c1CCN(C(=O)c1ccc3[nH]c4c(c3c1)CCCC4)C2 was read as Vaccinia Venus 6.8%, FMDV antiviral -12.4% and VACV mCherry inh -10.2%.
CC1(C)CC(N2CCCC2)=CC(=[N+]2CCCCC2)C1 was read as HCMV inh -92.5*, FMDV antiviral inconclusive and HCV inhibitor -25.8%.
For NC(=O)Cc1nc(-c2ccc([N+](=O)[O-])cc2)cs1 the results were Vaccinia Venus -9.2%, HCMV inh -92.7*, FMDV antiviral -3.4%, HCV inhibitor -3.3% and VACV mCherry inh -13.7%.

Bioassay records deposited in PubChem by National Center for Advancing Translational Sciences (NCATS).
